An excerpt weighted towards active compounds, which were near 17% of everything screened.
S2 tox: Viability Counterscreen for Primary qHTS for Inhibitors of ATXN expression. S2 cells (HEK-293 line with an ATXN2-luciferase reporter) viability, CellTiter-Fluor protease fluorescence, 24 h. Potency, µM (top dose mostly 56.7 µM), actives largely listed as cytotoxic. actives 0.49% (n = 400,000); further: nearly all actives have a fitted effect of over 40% in size
DT40 TDP1 no CPT: qHTS for Inhibitors of human tyrosyl-DNA phosphodiesterase 1 (TDP1): qHTS in cells in absence of CPT. DT40 Tdp1-/- hTDP1 cells, no CPT, ATP luminescence, 48 h. Potency, µM (doses to about 46.2 µM), for the others: at the top dose activity change, negative = growth inhibition, usual class: inhibitors. actives 15% (n = 420,000). AID 686978, 2013; further: on the % scale 0 is the no-effect control and ±100 the full control effect; nearly all actives have a fitted effect of over 55% in size
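Growth of hTDP1-complemented DT40 Tdp1-knockout cells is measured by ATP luminescence after at least 48 hr compound exposure at 37 °C, with DMSO substituting for the 20 nM CPT used in the parallel screen.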
HepG2 tox: qHTS for Inhibitors of TGF-b: Cytotox Counterscreen; HepG2 CAGA-GFP viability, ATP luminescence, 18 h; Potency, µM (top dose mostly 46.1 µM), inactives show top-dose activity change, negative = cytotoxicity, most hits filed as cytotoxic; actives 0.76% (n = 410,000); AID 588856, 2011
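HepG2 CAGA-GFP cells (1000/well, DMEM with 1% FBS) received compound, then TGF-beta at 500 pg/mL final, and were incubated 18 hours at 37 degrees C. Viability was read by CellTiter-Glo luminescence. Media-only wells were set as complete cell-killing and DMSO as no toxicity.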
ATXN2 expr inh: Primary qHTS for Inhibitors of ATXN expression | HEK-293 ATXN2-luciferase reporter, luminescence, 24 h | Potency, µM (doses to about 57 µM), for the others: at the highest dose activity change, negative = inhibition, usual class: inhibitors | actives 0.72% (n = 360,000) | AID 1745845, 2022; further: on the % scale 0 is the no-effect control and ±100 the full control effect; nearly all actives have a fitted effect of over 55% in size
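qHTS (up to 57 uM final) was run with 24 h compound exposure of reporter cells at 37 °C. Each well was multiplexed: SteadyGlo luminescence measured ATXN2-luciferase expression after a fluorogenic Gly-Phe-AFC viability readout (25 uM final).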
DT40 TDP1 CPT: qHTS for Inhibitors of human tyrosyl-DNA phosphodiesterase 1 (TDP1): qHTS in cells in presence of CPT; chicken DT40 Tdp1-/-;hTDP1 cells + 20 nM CPT, ATP luminescence, 48 h; Potency, µM (doses to about 46.2 µM), without a hit: at the top dose activity change, negative = growth inhibition, usual class: inhibitors; actives 12% (n = 420,000); AID 686979, 2013; further: on the % scale 0 is the no-effect control and ±100 the full control effect; nearly all actives have a fitted effect of over 55% in size
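Chicken DT40 Tdp1-/- cells stably complemented with human TDP1 were seeded at 400 cells/well in medium containing 20 nM camptothecin, exposed to pin-transferred compounds, and grown at 37 °C for at least 48 hr. Viability was read as ATP luminescence.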
TGFb inhibitor: qHTS for Inhibitors of TGF-b | HepG2 CAGA-GFP TGF-b/SMAD3 reporter, GFP fluorescence, 18 h; TGF-beta stimulated, 500 pg/mL final | Potency, µM (top dose mostly 46.1 µM), without a hit: at the highest dose activity, negative = inhibition, hits mostly inhibitors | actives 1.2% (n = 410,000) | AID 588855, 2011; further: on the % scale 0 is the no-effect control and ±100 the full control effect; nearly all actives have a fitted effect of over 65% in size
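First, reporter cells (HEPG2 CAGA-GFP) rested 2 h at 37 degrees C. Next, compounds were pinned in and TGF-beta added to 500 pg/mL final. After 18 h, GFP was imaged per cell and summed per well.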
Numbers without * were called inactive; i = inactive; ? = inconclusive; · = not tested or not shown; [ ] = dose if it differs, or a comment. The call rests on the fitted dose curve; in most records, active means well fitted curve in the direction sought with a large enough effect; inconclusive means small, poorly fitted or top-dose-only effect, or another doubt; inactive means no such curve, though single readings can be large; an effect the other way counts as inactive or inconclusive. Potency means the concentration at half of the fitted maximal effect.

SMILES	S2 tox	DT40 TDP1 no CPT	HepG2 tox	ATXN2 expr inh	DT40 TDP1 CPT	TGFb inhibitor
Cc1cnc(C)c(-c2cccc3c2OC(CNC(=O)CN2C(=O)c4ccccc4C2=O)C3)n1 (stereo not given)	i	-2%	·	·	13%	·
Nc1ccc(N2CCN(c3cccc(Cl)c3)CC2)cc1	?	15µM*	-1%	?	13µM*	-37%
CCn1c(=O)cc(OCC(=O)NCCc2cccc(C)c2)c2ccccc21	i	?	-24%	31%	?	-22%
O=C(c1ccc(S(=O)(=O)Cc2ccccc2Cl)c([N+](=O)[O-])c1)N1CCN(c2ccccn2)CC1	?	7.3µM*	-17%	?	3.7µM*	?
CCOC(=O)C1=NN(C(=O)c2ccccc2)C(O)(c2ccc(C)cc2)C1 (stereo not given)	·	26µM*	0%	·	?	-17%
CCOC(=O)C1CCN(c2c(C(=O)c3ccccc3)cnc3ccc(Cl)cc23)CC1	i	18µM*	-4%	-6%	23µM*	6%
COC(=O)c1ccc(CNC(=O)COC(=O)C23CC4CC(CC(C4)C2)C3)cc1	i	-5%	4%	43%	-13%	1%
CCCCOc1ccc(N=Cc2cccs2)cc1	i	-20%	7%	10%	-4%	11%
COc1ccc(CCNC(=O)C2CC3Cn4c(nc5cc(Cl)c(Cl)cc54)C3N2C)cc1 (stereo not given)	i	?	-5%	1%	21µM*	-1%
CC(C)C(C)/C=C/C(C)C1CCC2C3=CC=C4CC(O)CCC4(C)C3CCC21C (stereo not given)	·	-19%	·	·	-1%	·
O=C(NCCc1ccccc1)C(=O)NCC1OCCCN1S(=O)(=O)c1cccs1 (stereo not given)	i	-1%	-12%	-1%	-8%	-7%
CCN1C(=O)[C@H]2[C@@H](c3ccc(-c4ccc(C(C)=O)cc4)cc3)N3CCCC[C@@]3(C(=O)OC)[C@H]2C1=O	i	12µM*	-8%	10%	?	-6%
COc1cccc(OC)c1C(=O)Nc1cccc(NC(=O)c2cccs2)c1	i	-30%	-19%	·	-4%	-27%
CCCn1c(NC(=O)CN2C(=O)NC3(CCCCC3)C2=O)nc2ccccc21	i	23µM*	-2%	6%	?	-29%
CC1CCCN(CC(=O)Nc2ccc(S(=O)(=O)N3CCCC3)cc2)C1 (stereo not given)	i	13µM*	22%	3%	3%	28%
COc1ccc(Nc2c3c(nc4c(-c5ccccc5)c(C)nn24)CCC3)cc1	i	4%	0%	-2%	9%	0%
CCCC(=O)N1CC(=O)Nc2ccc(Br)cc2C1c1ccc(F)cc1 (stereo not given)	i	-16%	-15%	-6%	?	0%
C=CCNC(=S)NNC(=O)c1cccn(Cc2ccc(Cl)cc2Cl)c1=O	i	?	-1%	-11%	16µM*	-26%
O=c1c2ccccc2oc2ccccc12	·	-14%	·	·	-5%	·
CCOC(=O)c1c(-c2ccccc2)oc2ccc(O)c(CN3CCCC3)c12	·	21µM*	-59%	·	23µM*	-4%
Cc1ccc(-c2cc(C(=O)Nc3c(C(=O)c4ccccc4)oc4ccccc34)no2)cc1F	i	-17%	15%	-1%	7%	20%
Cc1ccc2c(c1)N(C(=O)CCC(=O)Nc1ccc(F)cc1F)CC(C)O2 (stereo not given)	i	7.3µM*	-4%	-9%	5.2µM*	-18%
COc1ccc(CNC(=O)CNS(=O)(=O)c2ccc(Cl)cc2)cc1	i	-2%	8%	6%	2%	-6%
COc1ccc(-c2noc(CCC(=O)NC3CCN(Cc4ccccc4)CC3)n2)cc1	i	12µM*	-23%	-9%	?	-3%
CCOC(=O)C1(Cc2ccccc2)CCN(Cc2ccc(COC)o2)CC1	i	?	-4%	-15%	12µM*	-8%
SMILES	S2 tox	DT40 TDP1 no CPT	HepG2 tox	ATXN2 expr inh	DT40 TDP1 CPT	TGFb inhibitor
Cc1ccc(/C=C/C(=O)Nc2ccccc2C(N)=O)cc1	i	?	-17%	37%	21µM*	0%
Cc1ccccc1NC(=O)COc1nsnc1N1CCOCC1	i	-1%	-17%	-9%	-2%	-21%
O=C1CN(C(=O)c2ccc(Cl)cc2Cl)C(c2ccc(F)cc2)c2cc(F)ccc2N1 (stereo not given)	?	?	4%	-27%	?	6%
CC(C)(CO)[C@@H](O)C(=O)NCCCC(=O)O	·	-8%	·	·	0%	·
Cn1nc(-c2ccc(C(=O)Nc3ccc(F)cc3)cc2)c2ccccc2c1=O	i	?	-12%	?	?	-30%
CSc1nc2cc(S(=O)(=O)N3CCCCC3)ccc2s1	i	23µM*	-3%	-17%	?	-22%
Cc1ccc(-c2nnc(N3CCN(C(=O)CN4CCOCC4)CC3)c3ccccc23)cc1	i	16µM*	2%	-22%	-27%	-4%
CCN(CC)c1ccc(NC(=O)CN2CCN(CC(=O)Nc3ccccc3OC)CC2)cc1	?	?	-27%	-6%	23µM*	-6%
C/C(=C\c1ccccc1)C(=O)NCCN1CCOCC1	?	-14%	1%	·	-4%	?
COCCCNC(=S)N1CCN(C(c2ccccc2)c2ccccc2)CC1	i	?	1%	2%	-33%	4%
CCCN(CCC)S(=O)(=O)c1ccc(Cl)c([N+](=O)[O-])c1	24µM*	15µM*	-23%	?	?	?
CCCCOc1ccc(CC(=O)N(C)OC)cc1	·	-29%	4%	·	-4%	26%

High-throughput results (PubChem BioAssay)
